In all, about 310,000 compounds went through this assay and about 14,000 (4.5%) showed an effect of 50% or more. Effects have a minus sign here. The sample holds strong results, similar compounds and a random draw of the others, so the mix is not that of the screen.
target: human ether-à-go-go-related gene (hERG) potassium channel (human, UniProt Q12809); assay: primary screen, population patch clamp on CHO cells stably expressing hERG; higher = less effect of the substance
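Note: peak tail current of the secondary pulse compared with the same well before compound.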

human ether-à-go-go-related gene (hERG) potassium channel, sequence (Q12809 whole entry, looked up): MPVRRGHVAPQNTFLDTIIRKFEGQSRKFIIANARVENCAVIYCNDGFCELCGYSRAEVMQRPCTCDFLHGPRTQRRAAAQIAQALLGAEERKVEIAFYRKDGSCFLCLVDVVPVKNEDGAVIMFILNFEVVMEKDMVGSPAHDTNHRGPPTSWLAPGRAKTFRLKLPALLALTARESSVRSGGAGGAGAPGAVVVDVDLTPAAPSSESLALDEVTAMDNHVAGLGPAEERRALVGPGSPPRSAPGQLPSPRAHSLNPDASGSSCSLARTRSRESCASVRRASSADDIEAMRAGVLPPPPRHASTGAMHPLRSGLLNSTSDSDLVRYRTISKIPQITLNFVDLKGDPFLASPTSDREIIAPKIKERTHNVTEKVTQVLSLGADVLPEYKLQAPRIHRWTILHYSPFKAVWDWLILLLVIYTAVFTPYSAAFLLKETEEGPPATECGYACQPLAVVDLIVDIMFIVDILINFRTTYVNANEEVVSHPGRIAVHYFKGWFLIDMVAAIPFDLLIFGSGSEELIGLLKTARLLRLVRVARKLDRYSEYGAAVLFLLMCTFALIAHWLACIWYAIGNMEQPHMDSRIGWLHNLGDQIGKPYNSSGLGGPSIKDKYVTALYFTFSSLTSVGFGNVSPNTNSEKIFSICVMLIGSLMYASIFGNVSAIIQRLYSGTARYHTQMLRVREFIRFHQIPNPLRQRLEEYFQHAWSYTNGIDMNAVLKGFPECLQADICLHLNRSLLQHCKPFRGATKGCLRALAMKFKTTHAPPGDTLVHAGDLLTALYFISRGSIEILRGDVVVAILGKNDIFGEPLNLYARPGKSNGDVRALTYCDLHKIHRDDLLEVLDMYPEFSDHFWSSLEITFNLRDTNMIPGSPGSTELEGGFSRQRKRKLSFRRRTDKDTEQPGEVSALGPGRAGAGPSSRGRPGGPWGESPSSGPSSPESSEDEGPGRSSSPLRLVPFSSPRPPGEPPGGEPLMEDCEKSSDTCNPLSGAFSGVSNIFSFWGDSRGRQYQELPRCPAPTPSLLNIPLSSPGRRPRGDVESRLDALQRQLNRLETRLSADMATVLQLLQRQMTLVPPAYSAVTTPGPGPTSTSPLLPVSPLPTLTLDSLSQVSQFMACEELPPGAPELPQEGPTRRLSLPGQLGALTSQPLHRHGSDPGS

SMILES	hERG current change (%, negative = inhibition) at 10uM [%]
COc1cc(OC)c2c(-c3ccccc3)cc(=O)oc2c1C(CCN1CCCC(C)C1)c1ccc(N(C)C)cc1 (centres unmarked)	-30
Cc1cccn2c(=O)c3cc(C(=O)NCC4CCCO4)c(=N)n(C4CCCCC4)c3nc12 (centres unmarked)	-77.3
CC(=O)c1cc(CN2CCN(Cc3ccccc3)C(CCO)C2)cs1 (centres unmarked)	2.03
CC(C)n1cc(CN2CCCC(C(=O)Nc3ccccc3Oc3cccnc3)C2)cn1 (centres unmarked)	-42.4
Cl.O=C1C2CCCN2C(=O)N1CCCN1CCN(c2cccc(Br)c2)CC1 (centres unmarked)	-9.07
CN(C)c1cccc(C(=O)Nc2nnc(Cc3ccccc3)s2)c1	0.344
Cl.O=C(O)C1=CCNCC1	17.6
COc1ccccc1NC(=O)c1cc(N)cc(C(=O)Nc2ccccc2OC)c1	-50.6
CCc1ccccc1NC(=O)CN1CCN(C(=O)COc2ccccc2C#N)CC1	-34.6
Cn1c(-c2cccc(Br)c2)cnc1NCc1cccnc1	-59.6
COCCNc1nc(CSc2ccccc2)nc2sc(C)c(C)c12	-5.97
CN(C)CCCNCCCNC(=O)/C(=N\O)c1ccccc1	6.64
Cc1ccsc1C(=O)c1sccc1C	-3.08
CCCCN(C(=O)c1ccc(Cl)cc1)C1CC2CCC(C1)N2C.Cl (centres unmarked)	-47.4
CCOC(=O)/C(=N\Nc1cc(Cl)ccc1Cl)N1CCN(C)CC1	-16.9
O=C(NCc1ccccc1)Nc1cccn(Cc2ccccc2Cl)c1=O	18.8
CCCCn1c(SCC(=O)N2CCC(C)CC2)nc2ccsc2c1=O	-70.7
Cc1cc(NC(=O)c2ccc(Br)c(S(=O)(=O)N3CCCC3)c2)no1	0.115
CCCCOc1cc(CC2CNC(=O)N2)ccc1OC (centres unmarked)	-2.83
CCc1nn(CC(=O)NCCC2=CCCCC2)c(=O)c2cc3cc(F)ccc3n12	15.7
Fc1ccc2[nH]c3c(N4CCN(C5CCCCC5)CC4)ncnc3c2c1	-46.7
CN1CCN(Cc2cc(C(C)(C)C)c(O)c(C(C)(C)C)c2)CC1	-15.1
CS(=O)(=O)c1ccc(N2CCN(c3ccccn3)CC2)c([N+](=O)[O-])c1	-55

Reference: PMC4336329 (PLoS ONE, 2015)
